# Experimental data reported in the supplement of paper PMC8728848.
# About 410 targets per protein were measured; listed, in parts, are those with the strongest signals and a random draw of the rest.
# B1: Gal 7 (Canis lupus) (protein)
# chain: MAGSSNVPHKTSLPEGIRVGTVMRIRGVVPNKAGRFYVNLLCGEAPGSEAALHFNPRLDESTVVFNTLEQGAWGREERGTGIPFQRGQPFDVLLIATDEGFKAVVGDSEYHHFRYRIPPARVRLLEVGGDLQLESVSVF
# Tests used:
# Test in all cases: glycan array binding signal (z-score within array); higher = stronger binding
# Settings in all cases: glycan notation: IUPAC condensed, linker removed
# [1] = biological target: Fuc(a1-2)Gal(b1-3)GlcNAc(b1-2)Man(a1-3)[Fuc(a1-2)Gal(b1-3)GlcNAc(b1-2)Man(a1-6)]Man(b1-4)GlcNAc(b1-4)[Fuc(a1-6)]GlcNAc
# Summary of the method: (§1)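 Columns mapping to the same glycan were averaged after glycan names were converted to IUPAC-condensed notation. The data come from 3228 arrays in the Consortium for Functional Glycomics database, limited to those with an available protein sequence. Binding is reported as a within-array Z-score averaged across arrays of one protein sequence and across linkers.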
# [2] = biological target: Fuc(a1-2)Gal(b1-3)GlcNAc(b1-3)GalNAc
# Summary of the method: as §1
# [3] = biological target: Fuc(a1-2)Gal(b1-3)[Fuc(a1-4)]GlcNAc(b1-3)[Gal(b1-4)GlcNAc(b1-6)]Gal(b1-4)Glc
# Summary of the method: as §1
# [4] = biological target: Fuc(a1-2)Gal(b1-4)GlcNAc(b1-3)Gal(b1-4)GlcNAc
# Summary of the method: as §1
# [5] = biological target: Fuc(a1-2)Gal(b1-4)GlcNAc(b1-3)Gal(b1-4)GlcNAc(b1-3)Gal(b1-4)GlcNAc
# Summary of the method: as §1
# [6] = biological target: Fuc(a1-2)Gal(b1-4)[Fuc(a1-3)]GlcNAc(b1-3)Gal(b1-4)[Fuc(a1-3)]GlcNAc(b1-3)Gal(b1-4)[Fuc(a1-3)]GlcNAc
# Summary of the method: as §1
# [7] = biological target: Fuc(a1-2)[Gal(a1-3)]Gal(b1-4)GlcNAc(b1-2)Man(a1-3)[Fuc(a1-2)[Gal(a1-3)]Gal(b1-4)GlcNAc(b1-2)Man(a1-6)]Man(b1-4)GlcNAc(b1-4)[Fuc(a1-6)]GlcNAc
# Summary of the method: as §1
# [8] = biological target: Fuc(a1-2)[Gal(a1-3)]Gal(b1-4)[Fuc(a1-3)]GlcNAc(b1-3)GalNAc
# Summary of the method: as §1
# [9] = biological target: Fuc(a1-2)[GalNAc(a1-3)]Gal(b1-4)GlcNAc(b1-3)Gal(b1-4)GlcNAc
# Summary of the method: as §1
# [10] = biological target: Fuc(a1-2)[GalNAc(a1-3)]Gal(b1-4)GlcNAc(b1-3)Gal(b1-4)GlcNAc(b1-3)Gal(b1-4)GlcNAc
# Summary of the method: as §1
# Fuc(a1-3)GlcNAc = biological target: Fuc(a1-3)GlcNAc
# Summary of the method: as §1
# Gal(b1-2)Gal = biological target: Gal(b1-2)Gal
# Summary of the method: as §1
# [11] = biological target: Gal(b1-3)GalNAc(a1-3)[Fuc(a1-2)]Gal(b1-4)Glc
# Summary of the method: as §1
# [12] = biological target: Gal(b1-3)GlcNAc(b1-2)Man(a1-3)[Gal(b1-3)GlcNAc(b1-2)Man(a1-6)]Man(b1-4)GlcNAc(b1-4)GlcNAc
# Summary of the method: as §1
# [13] = biological target: Gal(b1-3)[Fuc(a1-4)]GlcNAc(b1-2)Man(a1-3)[Gal(b1-3)[Fuc(a1-4)]GlcNAc(b1-2)Man(a1-6)]Man(b1-4)GlcNAc(b1-4)GlcNAc
# Summary of the method: as §1
# [14] = biological target: Gal(b1-3)[Fuc(a1-4)]GlcNAc(b1-2)Man(a1-3)[Gal(b1-3)[Fuc(a1-4)]GlcNAc(b1-2)Man(a1-6)]Man(b1-4)GlcNAc(b1-4)[Fuc(a1-6)]GlcNAc
# Summary of the method: as §1
# [15] = biological target: Gal(b1-4)GlcNAc(b1-3)Gal(b1-4)GlcNAc(b1-3)Gal(b1-4)GlcNAc
# Summary of the method: as §1
# [16] = biological target: Gal(b1-4)GlcNAc(b1-6)Gal(b1-4)GlcNAc
# Summary of the method: as §1
# Gal4S(b1-4)GlcNAc = biological target: Gal4S(b1-4)GlcNAc
# Summary of the method: as §1
# Gal6S(b1-4)Glc = biological target: Gal6S(b1-4)Glc
# Summary of the method: as §1
# Gal6S(b1-4)GlcNAc = biological target: Gal6S(b1-4)GlcNAc
# Summary of the method: as §1
# [17] = biological target: GlcNAc(b1-2)Man(a1-3)[GlcNAc(b1-4)][GlcNAc(b1-2)Man(a1-6)]Man(b1-4)GlcNAc(b1-4)GlcNAc
# Summary of the method: as §1
# [18] = biological target: Neu5Ac(a2-3)Gal(b1-3)GlcNAc(b1-3)GalNAc
# Summary of the method: as §1
# [19] = biological target: Neu5Ac(a2-6)Gal(b1-4)GlcNAc(b1-2)Man(a1-3)[Gal(b1-4)GlcNAc(b1-2)Man(a1-6)]Man(b1-4)GlcNAc(b1-4)GlcNAc
# Summary of the method: as §1
# [20] = biological target: Neu5Ac(a2-6)Gal(b1-4)GlcNAc(b1-2)Man(a1-6)[Man(a1-3)]Man(b1-4)GlcNAc(b1-4)GlcNAc
# Summary of the method: as §1
# [21] = biological target: Neu5Ac(a2-6)Gal(b1-4)GlcNAc(b1-3)Gal(b1-3)GlcNAc
# Summary of the method: as §1
# [22] = biological target: Neu5Ac(a2-6)Gal(b1-4)GlcNAc(b1-3)Gal(b1-4)GlcNAc(b1-3)Gal(b1-4)GlcNAc
# Summary of the method: as §1
# [23] = biological target: Neu5Gc(a2-3)Gal(b1-4)GlcNAc
# Summary of the method: as §1
binder,measurement,setting,value
B1,glycan array binding signal (z-score),[1],-0.169
same,glycan array binding signal (z-score),[2],-0.187
same,glycan array binding signal (z-score),[3],-0.135
same,glycan array binding signal (z-score),[4],9.85
same,glycan array binding signal (z-score),[5],8.28
same,glycan array binding signal (z-score),[6],5.78
same,glycan array binding signal (z-score),[7],1.25
same,glycan array binding signal (z-score),[8],-0.16
same,glycan array binding signal (z-score),[9],3.55
same,glycan array binding signal (z-score),[10],2.59
same,glycan array binding signal (z-score),Fuc(a1-3)GlcNAc,-0.217
same,glycan array binding signal (z-score),Gal(b1-2)Gal,-0.214
same,glycan array binding signal (z-score),[11],0.252
same,glycan array binding signal (z-score),[12],-0.08
same,glycan array binding signal (z-score),[13],-0.166
same,glycan array binding signal (z-score),[14],-0.199
same,glycan array binding signal (z-score),[15],3.2
same,glycan array binding signal (z-score),[16],-0.206
same,glycan array binding signal (z-score),Gal4S(b1-4)GlcNAc,-0.2
same,glycan array binding signal (z-score),Gal6S(b1-4)Glc,-0.204
same,glycan array binding signal (z-score),Gal6S(b1-4)GlcNAc,-0.195
same,glycan array binding signal (z-score),[17],-0.186
same,glycan array binding signal (z-score),[18],-0.22
same,glycan array binding signal (z-score),[19],-0.212
same,glycan array binding signal (z-score),[20],-0.212
same,glycan array binding signal (z-score),[21],3.85
same,glycan array binding signal (z-score),[22],3.5
same,glycan array binding signal (z-score),[23],-0.217
